Where “and” joins values, the source holds several entries; their conditions need not be identical. Equal entries are not always repeated. Screen size: about 4,300 compounds; about 3,000 (70%) were called active.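 The calls were made as follows: active = inhibition above a per-plate cutoff, the mean inhibition of sample wells plus 3 SD (cut at about 35% in these data); inactive = the rest.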 So high a share suggests a set chosen from earlier hits. A selection follows. The source holds several records for some structures; these can differ, active in one and inactive in another.
test: small molecules binding CAG repeat RNA – biochemical, fluorescence, confirmation (AID 652065); conditions: r(CAG) RNA repeat, TO-PRO-1 dye displacement fluorescence; at 3 µM; stronger effect = higher value;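 also: loss of TO-PRO-1 fluorescence as compound displaces dye from 1x1 AA loop RNA; 0% = DMSO only wells and 100% = 100 µM mitoxantrone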

| Compound | inhibition |
| --- | --- |
| CC(=O)Nc1ccc(C(=O)Nc2nc(-c3cc(C)n(Cc4ccccc4)c3C)cs2)cc1 | 20.6% (inactive) |
| Cc1ccc(CNC(=O)C2CCN(S(=O)(=O)c3ccc4nc5c(c(C(=O)O)c4c3)CC(C)CC5)CC2)cc1 (stereo unspecified) | 36.4% (active) |
| Cc1ccc(NC(=O)CC2S/C(=N/N=C3\CCCc4ccccc43)NC2=O)cc1 (stereo unspecified) | 54.7% (active) |
| COc1cccc2sc(NNC(=O)c3nc4ccccc4s3)nc12 | 85% (active) |
| Cc1nnc(SC(C(=O)Nc2cc(Cl)cc(Cl)c2)c2ccccc2)[nH]c1=O (stereo unspecified) | 64.1% (active) |
| Cc1cc(OC(C)C(=O)Nc2ccc(S(=O)(=O)Nc3onc(C)c3C)cc2)cc(C)c1Cl (stereo unspecified) | 62.4% (active) |
| O=C(O)c1ccc(NC(=O)c2cn(-c3ccccc3)nc2-c2ccc(Cl)cc2)cc1 | 62.6% (active) |
| COc1ccc(S(=O)(=O)NCCc2c[nH]c3ccccc23)cc1OC | 0.91% (inactive) |
| Cc1sc(NC(=O)c2ccc3ncsc3c2)c(C(N)=O)c1C | 18.1% (inactive) |
| Cc1noc(NS(=O)(=O)c2ccc(NC(=O)c3oc4ccc(F)cc4c3C)cc2)c1C | 71.9% (active) |
| COc1cccc(/C=N/Nc2ccc(S(=O)(=O)Nc3ccccc3C(=O)O)cc2[N+](=O)[O-])c1O | 93.9% (active) |
| Cc1cc(F)ccc1S(=O)(=O)Nc1ncnc2scc(-c3ccc(F)cc3)c12 | 70.8% (active) |
| CSc1ccc(C=Nn2c(-c3ccc(F)cc3)n[nH]c2=S)cc1 | 41.7% (active) |
| COc1ccc(Br)cc1/C=N/Nc1ccc(S(=O)(=O)Nc2ccccc2C(=O)O)cc1[N+](=O)[O-] | 93.4% (active) |
| Cc1ccc(C(=O)O)cc1-c1ccc(/C=C2\SC(=O)N(CC(=O)Nc3ccc4c(c3)OCO4)C2=O)o1 | 85.1% (active) |
| CCCCC[C@@H]1C=C(C(=O)O)[C@H](c2ccc(C#N)cc2)N1S(=O)(=O)c1ccc(C)cc1 | 55.7% (active) |
| O=c1oc(-c2ccccc2NS(=O)(=O)c2ccc(Cl)cc2)nc2ccccc12 | 17.2% (inactive) |
| CC1(C(=O)NS(=O)(=O)c2ccc(C#N)cc2)CCN1C(=O)c1ccc(C2CCCCC2)cc1 (stereo unspecified) | 51.7% (active) |
| CC(=O)N(c1ccc2oc(=O)sc2c1)S(=O)(=O)c1ccc(C)cc1 | 5.58% (inactive) |
| Cc1ccccc1-c1ccc2c(c1)O[C@@H](CN(C)Cc1ccc(C(=O)O)cc1)[C@@H](C)CN([C@H](C)CO)S2(=O)=O | 58.3% (active) |
| Cc1ccc(S(=O)(=O)NCCC(c2ccccc2)c2ccccc2)cc1C(=O)O | 28% (inactive) |

| Compound | inhibition |
| --- | --- |
| COc1cccc(-c2coc3cc4oc(=O)c(CC(=O)O)c(C)c4cc23)c1 | 42.7% (active) |
| CC(C(=O)Nc1ccc(O)c(C(=O)O)c1)N1C(=O)/C(=C/c2cccs2)SC1=S (stereo unspecified) | 75.9% (active) |
| COC(=O)c1sccc1NC(=O)CSc1ccccc1NS(=O)(=O)c1cc(Cl)ccc1Cl | 73% (active) |
| O=S(=O)(Nc1ccc(O)c2ccccc12)c1ccc(OC(F)(F)F)cc1 | 52.9% (active) |
| Cc1cc(C)cc(Oc2c(C(F)(F)F)oc3cc(OCC(=O)O)ccc3c2=O)c1 | 27.1% (inactive) |
| O=C(N/N=C/c1cc(Cl)cc([N+](=O)[O-])c1O)C(O)(c1ccccc1)c1ccccc1 | 52.6% (active) |
| Cc1cc(/C=N/Nc2ccc([N+](=O)[O-])cn2)c(C)n1-c1cccc(C(=O)O)c1 | 35% (active) |
| COc1ccc(COC(=O)NC(C(=O)O)c2ccccc2)cc1 (stereo unspecified) | 2.31% (inactive) |
| CC1(C(=O)NS(=O)(=O)c2ccc3ccccc3c2)CCN1C(=O)C1(c2ccc(Cl)cc2)CCC1 (stereo unspecified) | 72% (active) |
| Cc1ccc(S(=O)(=O)N2[C@@H](c3ccc(Br)cc3)C(C(=O)O)=C[C@H]2CC2CCCC2)cc1 | 72.6% (active) |
| Cc1ccc(-c2nn(-c3ccccc3)cc2/C=C2\SC(=S)N(CCCCCC(=O)O)C2=O)o1 | 56% (active) |
| CC1CCCCN1S(=O)(=O)c1ccc(C(=O)Nc2nnc(-c3cccs3)o2)cc1 (stereo unspecified) | 40.6% (active) |
| Nc1cccc(-c2cc(-c3ccccc3)nc(-c3cccc(N)c3)n2)c1 | 21.8% (inactive) |
| Cc1ccc(CSc2nc(-c3ccccc3)c(C#N)c(=O)[nH]2)cc1 | 66.6% (active) |
| Cc1ccc(NC(=S)NNC(=O)CSc2nnc(SCc3ccccc3Cl)s2)cc1 | 48.4% (active) |
| Cc1ccc(Cn2c(SCC(=O)N/N=C/c3ccccc3OCC(=O)O)nc3ccccc32)cc1 | 65.5% (active) |
| O=C(COC(=O)c1ccc(NS(=O)(=O)c2cccs2)cc1O)Nc1ccc(F)cc1 | 23.1% (inactive) |
| CC(=N\NC(=O)c1cc(Br)ccc1O)/C(=N/O)C(=O)Nc1ccccc1 | 12.1% (inactive) |
| O=[N+]([O-])c1cc(Br)c(O)c(/C=N/Nc2nc3ccccc3s2)c1 | 94.7% (active) |
| Cc1cc(C)c2nc(-c3cccnc3)cc(C(=O)Nc3ccc(S(=O)(=O)Nc4onc(C)c4C)cc3)c2c1 | 83.2% (active) |
| Cc1cc2nc(-c3ccco3)c(Cc3cccc(F)c3)n2c(C)c1Br | 30.1% (inactive) |

| Compound | inhibition |
| --- | --- |
| O=C(CCc1ccccc1Cl)Nc1ccc(S(=O)(=O)Nc2nccs2)cc1 | 39.1% (active) |
| COc1ccccc1C1C(C#N)=C(N)Oc2c1c(-c1ccccc1)nn2-c1ccccc1 (stereo unspecified) | 30% (inactive) |
| O=C(O)CC/C(=C\c1cc2c(cc1Br)OCO2)c1nc2ccccc2s1 | 50.5% (active) |
| CC1(C(=O)NS(=O)(=O)c2ccccc2)CCN1C(=O)Cc1ccc(-c2ccccc2)cc1 (stereo unspecified) | 34.1% (inactive) |
| COc1ccccc1/C=C/C=N/n1c(-c2ccc(Cl)cc2Cl)n[nH]c1=S | 42.1% (active) |
| O=C(N[C@@H](Cc1c[nH]c2ccccc12)C(=O)O)OCC1c2ccccc2-c2ccccc21 | 63.4% (active) |
| Cc1ccc(NC(=O)CSc2nc(CSc3ccc(C)cc3)cc(=O)[nH]2)cc1 | 53.5% (active) |
| COc1ccc(NS(=O)(=O)c2cc(C(=O)Nc3ccccc3C(=O)O)ccc2C)cc1 | 52% (active) |
| COc1ccc2[nH]c3c(C)c4cc[n+](C)cc4c(C)c3c2c1 | 47.5% (active) |
| C=CCn1c(=S)[nH]c2scc(-c3ccco3)c2c1=O | 27.3% (inactive) |
| CCOC(=O)c1cc2cc(-c3c(C(=O)OCC)oc4cc(O)cc(O)c4c3=O)ccc2o1 | 40.4% (active) |
| CCN1C(=O)/C(=C2/Sc3ccccc3N2CCCS(=O)(=O)O)SC1=S | 29.9% (inactive) and 46.4% (active) |
| COc1cc(C2CC(=O)N3CN(Cc4ccccc4)CSC3=C2C#N)ccc1OCc1ccccc1 (stereo unspecified) | 25.8% (inactive) |
| Cc1ccc(C(C)C)c(OCCSc2nc3ccccc3n2CC(=O)O)c1 | 50.3% (active) |
| COCCNC(=O)Nc1ccc2nc(-c3ccco3)c(-c3ccco3)nc2c1 | 61.6% (active) |
| COc1ccc(OC)c(NC(=O)CSc2nc(-c3ccccc3)cc(=O)[nH]2)c1 | 24.5% (inactive) |
| CCOc1ccc(-n2c(SCC(=O)Nc3cc(C(=O)O)ccc3Cl)nc3ccccc3c2=O)cc1 | 52.9% (active) |
| Cc1cc(/C=C2/C(=N)N3C(=NC2=O)SN=C3S(C)(=O)=O)c(C)n1-c1ccccc1 | 81.7% (active) |
| CCOc1cc(C)ccc1OCc1nnc(SCC(=O)Nc2cccc(C(=O)O)c2)n1-c1ccccc1 | 41.2% (active) |
| Cc1cc(Br)cn2c(Cc3cccc(F)c3)c(-c3cccc(Br)c3)nc12 | 4.39% (inactive) |
| Cc1ccc(S(=O)(=O)N2[C@@H](c3ccccc3F)C(C(=O)O)=CC[C@H]2c2ccc(Cl)cc2)cc1 | 64.8% (active) |

| Compound | inhibition |
| --- | --- |
| CC(C)c1ccc(CC(=O)N2CCC2(C)C(=O)NS(=O)(=O)c2ccc(C(C)(C)C)cc2)cc1 (stereo unspecified) | 70.7% (active) |
| COC(=O)c1c(NC(=O)C2CC(C)=C(C)CC2C(=O)O)sc2c1CCCCC2 (stereo unspecified) | 66.4% (active) |
| Cc1ccc2nc(N3C(=O)C(O)=C(C(=O)c4ccco4)C3c3cccc(O)c3)sc2c1 (stereo unspecified) | 73.8% (active) |
| Cc1ccc(NC(=O)Nc2nnc(-c3ccncc3)s2)cc1 | 25.5% (inactive) |
| Cc1ccc(C)c(Cn2nnc3c(=O)[nH]c(C(=O)Nc4ccc(F)cc4)nc32)c1 | 43.2% (active) |
| CN1CCN(S(=O)(=O)c2cccc(C(=O)Nc3sccc3C#N)c2)CC1 | 24.8% (inactive) |
| Cc1ccccc1S(=O)(=O)N1[C@@H](c2cccc(Cl)c2)C(C(=O)O)=CC[C@H]1c1ccc(Cl)cc1 | 83.1% (active) |
| NS(=O)(=O)c1ccc(NC2=CC(c3ccc(F)cc3)N(c3ccc(S(N)(=O)=O)cc3)C2=O)cc1 (stereo unspecified) | 12.6% (inactive) |
| Cc1ccccc1-n1c(SCC(=O)Nc2cccc3ccccc23)nc(O)cc1=O | 14.2% (inactive) |
| CCN(CC)C(=O)CSC(Nc1cccc(F)c1)=C(C#N)C#N | 38.4% (active) |
| O=C(Nc1ccccc1)Nc1nnc(COc2ccccc2F)s1 | 42.2% (active) |
| N#CCC(=O)Nc1ccc(C(=O)OCC(=O)Nc2sc3c(c2C#N)CCCC3)cc1 | 33.2% (inactive) |
| CCCOc1ccc(Cn2c(O)cc(=O)[nH]c2=O)cc1 | 18.4% (inactive) |
| CCn1cc(C(=O)NCC2COc3ccccc3O2)c2cc(OC)c(OC)cc2c1=O (stereo unspecified) | 3.06% (inactive) |
| CCOc1cc(/C=C(\C#N)c2nc(-c3cccs3)c(NC(C)=O)s2)ccc1O | 40.4% (active) |
| Cc1ccc(-c2csc(C(C#N)=C(O)CN3CCN(C(=O)c4ccco4)CC3)n2)cc1 | 60.2% (active) |
| O=C(O)c1cccc(NC(=O)c2cc(-c3cccc(Cl)c3)nc3ccccc23)c1 | 46.1% (active) |
| CCOc1ccc(C(=O)Nc2ccc(S(=O)(=O)Nc3cc(C)on3)cc2)cc1 | 23.1% (inactive) |
